The supplement of paper PMC12350171
Where a name gives a salt, the structure may show the parent alone. Unmarked numbers belong to inactive results.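 The calls were made as follows: active = AUC significantly below DMSO controls by Student t-fit with adjusted P under 0.01; inactive = not significantly reduced.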

system: Salmonella enterica typhimurium; test: growth AUC normalised to DMSO control (fraction of control); higher = less growth inhibition, active = hit call of the paper; conditions: 20 µM
Procedure, shortened: (§1)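 For the AUC endpoint, growth curves were integrated by the trapezoidal rule up to the exponential-to-stationary transition and normalised to DMSO controls on the same plate. The curves came from OD578 readings taken hourly for 24 h, in three biological replicates. Pathogens had been passaged anaerobically twice and inoculated at an OD578 of 0.01 into pre-reduced mGAM plates carrying 20 μM compound and 1% DMSO, sealed with breathable membranes. Medium for Haemophilus parainfluenzae also contained hemin and NAD.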

Structure (SMILES)	growth AUC normalised to DMSO control
Cc1scc2c1N(C(=O)CN1CCN(C)CC1)c1ccccc1NC2=O [Telenzepine dihydrochloride]	1.02
CCCCN(CCCC)CCC(O)c1cc2c(Cl)cc(Cl)cc2c2cc(C(F)(F)F)ccc12 (stereo not given) [Halofantrine hydrochloride]	0.944
CCN1CCCC1CNC(=O)c1cc(S(=O)(=O)CC)c(N)cc1OC (stereo not given) [Amisulpride]	0.998
Clc1ccc(CCC(Cn2ccnc2)Sc2c(Cl)cccc2Cl)cc1 (stereo not given) [Butoconazole nitrate]	1
CCn1nc(C(=O)O)c(=O)c2cc3c(cc21)OCO3 [Cinoxacin]	0.0189 (active)
CCC1(c2ccccc2)NC(=O)N(C)C1=O (stereo not given) [Mephenytoin]	1.01
CCCN(CCC)C(=O)C(CCC(=O)O)NC(=O)c1ccccc1 (stereo not given) [Proglumide]	1.01
O=C1NCC2(CCN(CCc3ccccc3)CC2)O1 [Fenspiride hydrochloride]	0.967
CC(c1cc2ccccc2s1)N(O)C(N)=O (stereo not given) [Zileuton]	0.987
c1ccc2c(c1)CCCC2C1=NCCN1 (stereo not given) [Tetrahydrozoline hydrochloride]	0.981

system: Shigella flexneri; test: as above; conditions: 20 µM
Procedure, shortened: as §1

Structure (SMILES)	growth AUC normalised to DMSO control
Cn1c(=O)c2c(ncn2CC(O)CO)n(C)c1=O (stereo not given) [Diprophylline]	0.996
CC(C)(C)NC[C@@H](O)COc1cccc2c1CCCC2=O [(+) Levobunolol hydrochloride]	0.943
C[C@]12CCC(=O)C=C1CC[C@@H]1[C@@H]2[C@@H](O)C[C@@]2(C)[C@H]1CC[C@]2(O)C(=O)CO [Hydrocortisone]	0.969
C#Cc1cccc(Nc2ncnc3cc(OCCOC)c(OCCOC)cc23)c1 [Erlotinib]	1.03
O=C1CCC(N2C(=O)c3ccccc3C2=O)C(=O)N1 (stereo not given) [Thalidomide]	0.971
CCOC(=O)C1=C(COCCN)NC(C)=C(C(=O)OC)C1c1ccccc1Cl (stereo not given) [Amlodipine]	0.99
COc1ccc(CN(CCN(C)C)c2ccccn2)cc1 [Pyrilamine maleate]	0.995
CN1CCCC(CC2c3ccccc3Sc3ccccc32)C1 (stereo not given) [Metixene hydrochloride]	1
CC(C)/N=c1\cc2n(-c3ccc(Cl)cc3)c3ccccc3nc-2cc1Nc1ccc(Cl)cc1 [Clofazimine]	0.996
NC(N)=Nc1nc(CSCC/C(N)=N/S(N)(=O)=O)cs1 [Famotidine]	0.965
O=C1c2ccccc2C(=O)C1c1ccccc1 [Phenindione]	0.956
CN1CCN2c3ccccc3Cc3ccccc3C2C1 (stereo not given) [Mianserine hydrochloride]	0.986
CCN1C(=O)NC(c2ccccc2)C1=O (stereo not given) [Ethotoin]	0.99
CC(=O)OCC(=O)[C@@]12OC3(CCCC3)O[C@@H]1C[C@H]1[C@@H]3CCC4=CC(=O)C=C[C@]4(C)[C@@]3(F)[C@@H](O)C[C@@]12C [Amcinonide]	1.02
CCc1cccc(CC)c1NC(=O)CN(CC(=O)O)CC(=O)O [Etifenin]	0.99
COc1ccc(C(Cl)=C(c2ccc(OC)cc2)c2ccc(OC)cc2)cc1 [Chlorotrianisene]	0.944
CC(=O)c1ccc2c(c1)N(CCCN(C)C)c1ccccc1S2 [Acetopromazine maleate salt]	1
CCN1CCCC(OC(=O)C(c2ccccc2)c2ccccc2)C1 (stereo not given) [Piperidolate hydrochloride]	1.02
CCCCOc1ccc(CC(=O)NO)cc1 [Bufexamac]	0.974
NC[C@@H]1O[C@H](O[C@H]2[C@@H](O)[C@H](O[C@@H]3[C@@H](O)[C@H](N)C[C@H](N)[C@H]3O[C@H]3O[C@H](CN)[C@@H](O)[C@H](O)[C@H]3N)O[C@@H]2CO)[C@H](N)[C@@H](O)[C@@H]1O [Neomycin sulfate]	1.04

Structure (SMILES)	growth AUC normalised to DMSO control
COc1cc(C(=O)OCCCN2CCCN(CCCOC(=O)c3cc(OC)c(OC)c(OC)c3)CC2)cc(OC)c1OC [Dilazep dihydrochloride]	1.03
NC1CCN(c2c(F)cc3c(=O)c(C(=O)O)cn(C4CC4)c3c2Cl)C1 (stereo not given) [Clinafloxacin]	0.0463 (active)
CC(=O)O[C@H]1C[C@@]2(C)[C@@H](C[C@@H](O)[C@H]3[C@@]4(C)CC[C@@H](O)[C@@H](C)[C@@H]4CC[C@@]32C)/C1=C(\CCC=C(C)C)C(=O)O [Fusidic acid sodium salt]	0.974
c1cnc(N2CCN(Cc3ccc4c(c3)OCO4)CC2)nc1 [Piribedil]	1.03
O=C(CCCCC(=O)Nc1c(I)cc(I)c(C(=O)O)c1I)Nc1c(I)cc(I)c(C(=O)O)c1I [Iodipamide]	0.998
COc1ccc2c(c1)C(=O)N(CCc1ccc(S(=O)(=O)NC(=O)NC3CCCCC3)cc1)C(=O)C2(C)C [Gliquidone]	1.02
CC1(C)S[C@@H]2[C@H](NC(=O)[C@H](C(=O)O)c3ccsc3)C(=O)N2[C@H]1C(=O)O [Ticarcillin sodium]	0.178 (active)
CCOC(=O)/C=C(C)/C=C/C=C(C)/C=C/c1c(C)cc(OC)c(C)c1C [Etretinate]	1.03
O=C(O)COCCN1CCN(C(c2ccccc2)c2ccc(Cl)cc2)CC1 (stereo not given) [Cetirizine dihydrochloride]	0.994
CCN(CC)C(C)CN1c2ccccc2Sc2ccccc21 (stereo not given) [Ethopropazine hydrochloride]	0.999
Cc1scc2c1N(C(=O)CN1CCN(C)CC1)c1ccccc1NC2=O [Telenzepine dihydrochloride]	1.01
CCCCN(CCCC)CCC(O)c1cc2c(Cl)cc(Cl)cc2c2cc(C(F)(F)F)ccc12 (stereo not given) [Halofantrine hydrochloride]	1.04
CCN1CCCC1CNC(=O)c1cc(S(=O)(=O)CC)c(N)cc1OC (stereo not given) [Amisulpride]	1
Clc1ccc(CCC(Cn2ccnc2)Sc2c(Cl)cccc2Cl)cc1 (stereo not given) [Butoconazole nitrate]	1.01
CCn1nc(C(=O)O)c(=O)c2cc3c(cc21)OCO3 [Cinoxacin]	0.0786 (active)
CCC1(c2ccccc2)NC(=O)N(C)C1=O (stereo not given) [Mephenytoin]	0.997
CCCN(CCC)C(=O)C(CCC(=O)O)NC(=O)c1ccccc1 (stereo not given) [Proglumide]	1.04
O=C1NCC2(CCN(CCc3ccccc3)CC2)O1 [Fenspiride hydrochloride]	0.947
CC(c1cc2ccccc2s1)N(O)C(N)=O (stereo not given) [Zileuton]	0.986
c1ccc2c(c1)CCCC2C1=NCCN1 (stereo not given) [Tetrahydrozoline hydrochloride]	0.981
